# Coupling enz – qHTS Assay for Inhibitors of Fructose-1,6-bisphosphate Aldolase from Giardia Lamblia: Coupling assay counterscreen | coupling enzyme system counterscreen, AmpLite Red fluorescence | hit rate 0.67% among 290,000 | activity change, negative = inhibition, % at 58.2 µM, hits read low | AID 2472, 2010; in the data active = activity change below about -30%
#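 First, compound is pin-transferred into glyceraldehyde-3-phosphate coupling-enzyme reagent at 57.5 uM final and held 10 min at RT. Next, substrate, coupling system and AmpLite Red are added. After 20 min RT, fluorescence (525/598 nm) is read.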
# USP1 inh – Inhibitors of USP1/UAF1: Primary Screen; recombinant USP1/UAF1, Ub-Rhodamine cleavage fluorescence; hit rate 0.23% among 390,000; Potency, µM (doses to about 57.1 µM), for inactives: at the top dose activity change, negative = inhibition, most hits filed as inhibitors; AID 743255, 2014; note: potency is the fitted concentration of half-maximal effect; nearly all actives have a fitted effect of over 60% in size
# Target sequence (O94782 whole entry, looked up): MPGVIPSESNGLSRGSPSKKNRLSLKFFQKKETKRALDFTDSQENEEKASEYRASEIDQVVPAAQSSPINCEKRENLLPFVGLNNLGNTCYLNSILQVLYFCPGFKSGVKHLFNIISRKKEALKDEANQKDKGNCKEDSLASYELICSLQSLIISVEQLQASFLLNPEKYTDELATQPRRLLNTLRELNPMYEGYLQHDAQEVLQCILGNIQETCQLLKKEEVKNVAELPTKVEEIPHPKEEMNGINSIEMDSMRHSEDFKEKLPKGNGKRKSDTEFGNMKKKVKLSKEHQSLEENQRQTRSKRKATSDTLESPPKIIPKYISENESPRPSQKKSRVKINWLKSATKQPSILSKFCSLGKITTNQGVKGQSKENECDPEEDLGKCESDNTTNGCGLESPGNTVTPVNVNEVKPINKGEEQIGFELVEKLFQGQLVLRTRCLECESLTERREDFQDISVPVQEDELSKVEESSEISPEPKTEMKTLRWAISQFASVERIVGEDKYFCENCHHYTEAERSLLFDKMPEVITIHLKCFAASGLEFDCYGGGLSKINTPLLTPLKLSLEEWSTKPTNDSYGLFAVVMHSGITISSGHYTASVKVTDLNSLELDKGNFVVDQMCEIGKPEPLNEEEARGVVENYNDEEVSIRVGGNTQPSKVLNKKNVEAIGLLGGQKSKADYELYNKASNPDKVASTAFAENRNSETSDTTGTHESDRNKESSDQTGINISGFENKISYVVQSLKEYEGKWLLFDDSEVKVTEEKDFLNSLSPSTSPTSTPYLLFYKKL
#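 High-throughput fluorogenic screen: 1nM USP1/UAF1 complex, Ub-Rho substrate 150nM final, 50mM HEPES pH 7.8 with 0.5mM EDTA, 0.1 mg/ml BSA, 1mM TCEP and 0.01% Tween-20.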
# Tau fluor cs – Counterscreen qHTS for Inhibitors of Tau Fibril Formation, Fluorescence Polarization; tau K18 P301L Alexa594 fluorescence, heparin fibrillization; Potency, µM (highest dose often 57.7 µM), inactives show top-dose activity change, negative = decrease; hit rate 0.93% among 280,000; AID 1463, 2008; note: potency is the fitted concentration of half-maximal effect; nearly all actives have a fitted effect of over 55% in size
#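 Human tau K18 P301L (15 uM unlabeled, 0.24 uM Alexa 594-labeled) in 100 mM sodium acetate pH 7 with 20 uM heparin, 6 hr at 37 C. ThT 30 uM added, 1 hr ambient; Alexa 594 FP and total fluorescence read at 555/632 nm.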
# Tau ThT inhib – qHTS for Inhibitors of Tau Fibril Formation, Thioflavin T Binding | recombinant tau K18 P301L (four-repeat tau fragment), heparin-induced fibrillization, ThT fluorescence | Potency, µM (highest dose often 57.4 µM), for inactives: at the top dose activity, negative = inhibition, actives largely listed as inhibitors | Microtubule-associated protein tau (Homo sapiens), P10636 | hit rate 2.1% among 270,000; note: potency is the fitted concentration of half-maximal effect; nearly all actives have a fitted effect of over 55% in size
#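 In this qHTS, human K18 P301L tau is incubated with compound and heparin for 6 hr at 37 C, and Thioflavin T fluorescence then reports fibril load.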
# Tau fibril FP – qHTS for Inhibitors of Tau Fibril Formation, Fluorescence Polarization; K18 P301L tau heparin fibrillization, Alexa594 FP, 6 h; AID 1468, 2008; hit rate 0.39% among 280,000; Microtubule-associated protein tau (Homo sapiens), P10636; Potency, µM (doses to about 57.7 µM), for inactives: at the top dose activity, negative = inhibition, usual class: inhibitors; note: potency is the fitted concentration of half-maximal effect; nearly all actives have a fitted effect of over 55% in size
#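 Quantitative HTS format: compounds meet 15 uM recombinant K18 P301L tau and Alexa 594-tau tracer in 100 mM sodium acetate pH 7; 20 uM heparin triggers fibrillization at 37 C over 6 hr; FP gives the signal.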
# * marks the source's active call; other numbers are inactive results; ? = inconclusive; nt = no result shown; [ ] = another dose, or the depositor's remark. Compounds with a hit are over-represented: about 2.3% of the library has one in this group of screens. Unless noted, calls come from the whole dose curve; as a rule, active = well fitted curve in the direction sought with a large enough effect; inconclusive = small, poorly fitted or top-dose-only effect, or another doubt; inactive = no such curve, though single readings can be large; an effect the other way counts as inactive or inconclusive. % is set by controls: 0 for no effect and ±100 for the full control effect.
SMILES,Coupling enz,USP1 inh,Tau fluor cs,Tau ThT inhib,Tau fibril FP
COC(=O)C1=C(C)N(Cc2ccccc2)C2=C(C(C)=O)C(c3ccccc3)[C@@](O)(C(=O)OC)C(=O)N2C1c1ccccc1 (some centres undefined),2.0,nt,-8.1%[11.6 µM],?,?
COc1ccc(-c2noc(CN(C)Cc3ccc(C)o3)n2)cc1,-2.7,-16.6%,-9.4%,-16.5%,5.2%
COc1ccc(-c2cn[nH]c2-c2ccc(OCc3ccccc3)cc2O)cc1,-4.3,-7.8%,6.31µM*[quencher],-13.7%,?
CCOc1ccc(-c2[nH]ncc2Oc2ccccc2OCC)c(O)c1,0.5,-32.7%,14.1µM*[quencher],?,-14.6%
CCCCN(CC)C(=O)c1nn(C)c2c1CSc1ccccc1-2,nt,1.4%,14.1µM*[quencher],-7.5%,?
Cc1cccc(C)c1NC(=O)Cn1nnc(S(=O)(=O)c2ccccc2)c1N,nt,4.4%,6.4%,3.7%,-9.5%
CCCCCCOc1ccc(/C(C)=N/NC2=NCCN2)cc1[N+](=O)[O-],3.1,-21.9%,?,9.8%,-14.5%
Cc1cc(C)c(S(=O)(=O)/N=C2\C=C(NS(=O)(=O)c3ccccc3)C(=O)c3ccccc32)c(C)c1,-19.6,?,nt,nt,nt
COCCN=c1scc(-c2ccco2)n1/N=C/c1ccc(O)c(O)c1O,-50.6*,?,?,12.6µM*,25.1µM*
Cc1ccc(Nc2nc(NCc3ccco3)c3ccccc3n2)cc1,-3.3,-7.4%,?,-5.8%,-12.1%
C=CCSC1=N/C(=C\C=C\c2ccco2)C(=O)S1,-7.5,0.3%,?,12.6µM*,?
N#C/C(=C/c1ccncc1)c1nc2ccccc2c(=O)[nH]1,-0.3,-11.9%,-11.3%,nt,-2.6%
Cc1ccc(-n2nnnc2SCC(=O)c2c(N)n(C3CC3)c(=O)[nH]c2=O)c(C)c1,nt,-22.2%,nt,nt,nt
CSc1nn(Cc2cccc(Cl)c2)c(N(C(C)=O)C(C)=O)c1S(=O)(=O)c1ccccc1,nt,-25.0%,-18.6%,?,?
CCCc1cc(C(=O)Cc2ccc(C(=O)OCC)o2)c(O)cc1O,-6.1,-5.3%,?,?,7.0%
Cc1cccc(-c2noc(-c3ccccc3NC(=O)C3CC(=O)N(c4ccccc4C)C3)n2)c1 (centres undefined),nt,-6.9%,-11.0%,?,-10.0%
Cc1ccc(OCC(=O)Nc2ccc3nc(SCC(=O)N4CCCC4)sc3c2)cc1,nt,-6.1%,-16.8%,?,8.0%
COc1cccc(NC(=O)c2cc3c(-c4ccc(Cl)cc4)nn(C)c3s2)c1,nt,-12.4%,?,1.4%,15.8µM*
Cc1[nH]n(C(N)=S)c(=O)c1N=Nc1ccc(S(=O)(=O)N2CCCCCC2)cc1,0.5,-23.2%,-25.6%,25.1µM*,6.7%
Oc1ccc(NC(=S)Nc2ccc(O)cc2)cc1,-22.6,-16.9%,?,10µM*,?
CCCn1c(N)c(C(=O)COC(=O)CCNS(=O)(=O)c2ccccc2F)c(=O)[nH]c1=O,nt,-3.7%,nt,nt,nt
O=S(=O)(c1ccc2nc(Nc3ccccc3)ccc2c1)N1CCCCC1,-4.1,-8.2%,nt,nt,nt
Cc1[nH]n(C(N)=S)c(=O)c1N=Nc1cccc([N+](=O)[O-])c1C,4.4,-23.8%,nt,nt,nt
N#CC(=C(/N)Sc1ccccc1N)/C(C#N)=C(/N)Sc1ccccc1N,-0.1,nt,25.1µM*[quencher],35.5µM*,nt
CCN1CCN(c2oc(/C=C/c3ccccc3OC)nc2C#N)CC1,nt,1.8%,-28.3%,-11.8%,3.2%
O=[N+]([O-])c1ccc(-c2ccc(/C=N/c3c(-c4ccco4)nc4ccccn34)o2)c(Cl)c1,-7.4,nt,-27.5%,2µM*,-5.7%
CC(=O)Nc1ccc2nc(-c3cccn3C)[nH]c2c1,0.5,-6.6%,nt,nt,nt
